APE1 inh = APE1 (human) endonuclease inhibition. Potency, µM (highest dose often 65.8 µM), without a hit: at the top dose activity change, negative = inhibition, actives largely listed as inhibitors. recombinant APE1, TAMRA/BHQ-2 abasic DNA cleavage fluorescence. hit rate 0.35% among 350,000;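 further: plate controls were vehicle for no effect and reference inhibitor for full effect; nearly all actives have a fitted effect of over 55% in size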
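Incision of a quenched TAMRA/BHQ-2 THF abasic-site duplex (50 nM) by 0.75 nM APE1, after 15 min compound preincubation, measured as fluorescence increase over three 60 s reads. Values normalized to buffer, DMSO and NSC13755 control wells.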
RECQ1 inh-1 = blocks DNA unwinding by human RECQ1; P46063; RECQ1 DNA unwinding, red fluorescence kinetic read; Potency, µM (titrated, usually from 57.3 µM), for the others: at the highest dose activity, negative = inhibition, usual class: inhibitors; hit rate 0.54% among 240,000; AID 2549;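 further: plate controls were vehicle for no effect and no enzyme for full effect; nearly all actives have a fitted effect of over 30% in size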
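RECQ1T1 50 nM; forked duplex (20 bp + 30-nt ss tails) 200 nM, ATP 2 mM final; pH 8.0, 2 mM MgCl2, 2.5 ug/ml poly(dI-dC); 15 min compound preincubation; discontinuous kinetic read over 2 h at RT.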
TDP1 inh = inhibitors of human tyrosyl-DNA phosphodiesterase TDP1; Q9NUW8; recombinant TDP1, AlphaScreen DNA substrate cleavage; Potency, µM (doses to about 130 µM), inactives show at the highest dose activity change, negative = inhibition, hits mostly inhibitors; hit rate 0.28% among 350,000; AID 485290; further: nearly all actives have a fitted effect of over 40% in size
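Tdp1 1 nM final; 15 min RT w/ cpd; substrate 15 nM, 5 min; beads 10 ug/ml, 10 min; AlphaScreen read. Neg ctrl: no enzyme.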
BLM inh = blocks DNA unwinding by human BLM helicase; P54132; hit rate 0.2% among 350,000; Potency, µM (highest dose often 56.1 µM), inactives show at the highest dose activity change, negative = inhibition, usual class: inhibitors; recombinant BLM DNA unwinding, fluorescence dequenching;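 further: plate controls were vehicle for no effect and no enzyme for full effect; nearly all actives have a fitted effect of over 35% in size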
FEN1 inh = human FEN1 inhibition | P39748 | Recombinant FEN1 flap cleavage, fluorescence, 15 min | Potency, µM (doses to about 114 µM), inactives show top-dose activity change, negative = inhibition, usual class: inhibitors | hit rate 0.35% among 390,000 | AID 588795; further: nearly all actives have a fitted effect of over 65% in size
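Nuclease activity of 10 nM FEN1 was measured after 15 min of room-temperature exposure to titrated compounds, by adding 50 nM flap substrate and reading plates at 0 and 15 min.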
RECQ1 inh conf = confirmation of human RECQ1 helicase inhibitors; shares compounds with RECQ1 inh-1; RECQ1 helicase DNA unwinding, fluorescence; Potency, µM (top dose mostly 229 µM), inactives show top-dose activity change, negative = inhibition, most hits filed as inhibitors; hit rate 28% among 610; further: nearly all actives have a fitted effect of over 45% in size
RECQ1 ADP FP = ADP displacement flagged in RECQ1 inhibitor counter-screen; shares compounds with RECQ1 inh-1; ADP fluorescence polarization displacement counterscreen; Potency, µM (series often up to 228 µM), for the others: top-dose activity change, negative = inhibition, most hits filed as inhibitors; hit rate 27% among 530; AID 2711; further: nearly all actives have a fitted effect of over 45% in size
RECQ1 inh-2 = RECQ1 helicase inhibition confirmed, round 2 | shares compounds with RECQ1 inh-1 | Potency, µM (top dose mostly 119 µM), for the others: at the highest dose activity, negative = inhibition, actives largely listed as inhibitors | recombinant RECQ1 DNA unwinding, red fluorescence | hit rate 15% among 1,100; further: nearly all actives have a fitted effect of over 50% in size
* hit, by the source's call; i = inactive; u = inconclusive; x = no result shown; [ ] = dose if it differs, or a comment. This is a sample that favours compounds with a hit; in the whole collection about 0.92% have one here. The call rests on the fitted dose curve; in most records, active means well fitted curve in the direction sought with a large enough effect; inconclusive means small, poorly fitted or top-dose-only effect, or another doubt; inactive means no such curve, though single readings can be large; an effect the other way counts as inactive or inconclusive. Unless noted, on the % scale 0 is the no-effect control and ±100 the full control effect; potency means the concentration at half of the fitted maximal effect.

SMILES | APE1 inh | RECQ1 inh-1 | TDP1 inh | BLM inh | FEN1 inh | RECQ1 inh-2 | others
CS/C(=N\S(=O)(=O)c1cccs1)NC(=O)CSc1nc2ccccc2s1 | 5.7% | u | -6.1% | -22.2% | u | u
COc1ccc(NC(=O)c2noc3c2CCC3)cc1 | 20µM* | u | 14.1µM* | -20.4% | -11.2% | u
Cc1nnc2ccc(-c3cccc(NC(=O)Cc4cccs4)c3)nn12 | 3.0% | u | -2.3% | -12.7% | -3.7% | -25.2%
CCOC(=O)Cc1cc(=O)c2c(=O)n(-c3ccccc3)[nH]c2[nH]1 | -8.1% | u | 2.0% | -1.3% | -2.9% | -1.1%
COc1ccc2c(c1)Cc1sc(NC(C)=O)nc1-2 | -5.4% | 11.5% | 6.8% | -11.2% | -11.2% | x
OCC(O)C[n+]1cccc(Br)c1 (configuration not stated) | x | x | x | x | -11.9% | x
Cc1ccc(S(=O)(=O)NCC(=O)N(CC(=O)NCC2CCCO2)Cc2ccco2)cc1 (configuration not stated) | u | 22.4µM* | -8.3% | -27.6% | 15.5% | -14.0%
CCCN1C(=O)/C(=C/c2ccc(C)o2)SC1=Nc1ccc(OC)cc1 | -6.3% | u | 9.3% | -6.1% | -2.7% | -25.8%
Cc1ccc(NC(=O)COC(=O)CNC(=O)c2cccc([N+](=O)[O-])c2)cc1S(=O)(=O)N1CCCCCC1 | u | 31.6µM* | 5.6% | -8.6% | 0.9% | -15.6%
COc1ccc(NC(=O)/C(Cl)=C(/Cl)S(=O)Cc2ccc(Cl)cc2)cn1 (configuration not stated) | 8.6% | 35.5µM* | 4.9% | -16.7% | -4.0% | -32.7%
CCCCC[C@H](O)/C=C/C=C/C/C=C\CCCC(=O)O | 2.8% | -6.1% | 7.5% | 0.0% | x | x
Cc1ccc(S(=O)(=O)/N=C2\C=C(NS(=O)(=O)c3ccccc3)C(=O)c3ccccc32)c(C)c1 | x | x | x | x | -2.0% | x
COc1ccc(Nc2ccccc2N)cc1 | -5.2% | 22.4µM* | 5.9% | -23.6% | 0.9% | 44.7µM*
CCn1c(C)c(C2=CCN(S(=O)(=O)c3ccccc3)CC2)c2ccccc21 | -9.9% | 25.1µM* | 6.8% | -5.8% | -8.6% | u | RECQ1 inh conf=50.1µM*
Cc1ccc(NC(=O)c2ccccc2NS(=O)(=O)c2ccc(Cl)s2)cc1 | 15.9% | 39.8µM* | 5.6% | -5.8% | 7.7% | -17.9%
Cc1cccc(N(C(=O)c2ccc(Cl)cc2)C2CS(=O)(=O)CC2OC(=O)c2ccc(Cl)cc2)c1 (configuration not stated) | 7.6% | u | 1.0% | -7.2% | -11.4% | -11.3%
Cc1ccc(S(=O)Cc2ccc(C(=O)NC3CCCCCC3)o2)cc1 (configuration not stated) | x | x | 2.3% | -1.0% | -5.7% | x
CNc1ccc(/C=C/C(=O)c2ccc(C)cc2)cc1[N+](=O)[O-] | -11.0% | u | 5.3% | -6.9% | -3.9% | 52.8%
COc1ccc(O[C@H]2C=C[C@@H](c3ccccc3)O[C@H]2COC(=O)CC/C(C)=N\O[C@@H](C)c2cn([C@H]3COC[C@H]3O)nn2)cc1 | 14.3%[12.4 µM] | i[11.5 µM] | 10.1%[21 µM] | 1.1%[12.4 µM] | x | x
Cc1nc2c(C(=O)NC(C)c3ccccc3)cnn2c(C)c1Cc1ccccc1 (configuration not stated) | x | x | 0.0% | -9.5% | u | x
O=c1c(-c2ccc([N+](=O)[O-])cc2)coc2c(O)c(O)ccc12 | u | 8.91µM* | 7.7% | -18.8% | u | u
C[n+]1cccc2c(Br)ccc([O-])c21 | -10.7% | 31.6µM* | -5.1% | 20µM* | 0.8% | -12.2%
Cc1cccc(CNc2cc(-c3ccoc3)ncn2)c1 | -2.9% | u | -6.9%[56.1 µM] | -13.0% | x | -11.4%

Bioassay records (PubChem)
